High-throughput results as filed in PubChem BioAssay.
Sfp PPTase inh: qHTS Assay for Inhibitors of Bacillus subtilis Sfp phosphopantetheinyl transferase (PPTase) | 4'-phosphopantetheinyl transferase ffp (Bacillus subtilis), Q9F4F7 | Potency, µM, for inactives: largest response in the series, negative = inhibition, most hits filed as inhibitors | hit rate 3.5% among 310,000 | Biochemical Sfp PPTase activity, qHTS;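 further: the enzyme is Sfp with the accession as filed and its product quenches rhodamine fluorescence; 0% = enzyme reaction without inhibitor and -100% = no enzyme wells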
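Buffer: 50 mM Hepes-Na pH 7.6, 10 mM MgCl2, 0.01% Nonidet P-40, 0.01% BSA. Enzyme 15 nM, pre-exposed to compound 15 min; substrates then added and fluorescence change tracked over 30 min.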
G9a block: qHTS Assay for Inhibitors of Histone Lysine Methyltransferase G9a | Histone-lysine N-methyltransferase EHMT2 (Homo sapiens), Q96KQ7 | G9a H3K9 monomethylation, AlphaScreen, 2 h | Potency, µM (series often up to 102 µM), for inactives: at the highest dose activity, negative = inhibition, usual class: inhibitors | hit rate 8.8% among 350,000; further: on the % scale 0 is the no-effect control and ±100 the full control effect; nearly all actives have a fitted effect of over 75% in size
Target sequence (Q96KQ7 913-1193 limits assumed): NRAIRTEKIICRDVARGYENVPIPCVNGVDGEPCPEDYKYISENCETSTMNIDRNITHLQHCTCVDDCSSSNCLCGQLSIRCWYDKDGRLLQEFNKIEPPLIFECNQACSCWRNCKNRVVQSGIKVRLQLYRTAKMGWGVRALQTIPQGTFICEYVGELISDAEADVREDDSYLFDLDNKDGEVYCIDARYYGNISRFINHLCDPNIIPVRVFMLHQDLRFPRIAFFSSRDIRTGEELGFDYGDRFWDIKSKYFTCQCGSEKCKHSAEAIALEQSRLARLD
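Using a bead-based AlphaScreen, monomethylated H3K9 product from 2 h room-temperature reactions (G9a 20 nM, peptide 500 nM, SAM 20 uM) was detected with 0.5 ug/mL rabbit anti-H3K9me1 antibody.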
HP1b chromo inh: HTS for Inhibitors of HP1-beta Chromodomain Interactions with Methylated Histone Tails | Chromobox protein homolog 1 (Homo sapiens), P83916 | AlphaScreen HP1-beta / biotin-H3K9me3 peptide binding | Potency, µM (top dose mostly 114 µM), inactives show top-dose activity change, negative = inhibition, most hits filed as inhibitors | hit rate 0.56% among 390,000 | AID 540317, 2011; further: nearly all actives have a fitted effect of over 70% in size
Target sequence (P83916 whole entry, looked up): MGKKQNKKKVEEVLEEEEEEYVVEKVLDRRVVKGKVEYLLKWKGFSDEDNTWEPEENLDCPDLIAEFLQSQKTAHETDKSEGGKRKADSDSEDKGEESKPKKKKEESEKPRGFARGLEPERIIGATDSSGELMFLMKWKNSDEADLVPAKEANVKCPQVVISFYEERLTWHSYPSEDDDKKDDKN
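HP1-beta protein (50 nM final) preincubated 30 min at room temperature with biotinylated H3(1-18)K9me3 peptide (50 nM) in PBS pH 7.4, 0.01% Tween-20, then compound added for 30 min. AlphaScreen streptavidin donor/nickel chelate acceptor beads (10 ug/mL final), 30 min dark, luminescence read.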
BAZ2B block: qHTS Assay for Inhibitors of BAZ2B; Potency, µM (series often up to 114 µM), for the others: at the highest dose activity change, negative = inhibition, most hits filed as inhibitors; AID 504333, 2011; AlphaScreen BAZ2B-H3K14Ac peptide displacement; Bromodomain adjacent to zinc finger domain protein 2B (Homo sapiens), Q9UIF8; hit rate 4.4% among 360,000; further: on the % scale 0 is the no-effect control and ±100 the full control effect; nearly all actives have a fitted effect of over 60% in size
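AlphaScreen luminescence quantifies BAZ2B engagement of H3K14Ac peptide; the protein and biotinylated peptide are both at 50 nM final, buffer PBS pH 7.4 with 0.01% Tween-20, all steps at room temperature.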
L3MBTL1 block: qHTS Assay for the Inhibitors of L3MBTL1. AlphaScreen L3MBTL1–H3K9me1 peptide binding. Potency, µM (titrated, usually from 57.1 µM), for inactives: at the highest dose activity, negative = inhibition, hits mostly inhibitors. hit rate 0.66% among 230,000. AID 485360, 2010; further: on the % scale 0 is the no-effect control and ±100 the full control effect; nearly all actives have a fitted effect of over 60% in size
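First, the protein-peptide complex forms for 30 min at room temperature (L3MBTL1 50 nM, biotinylated H3K9me1 peptide 75 nM). Next, compounds are pin-transferred and incubated 30 min. Finally, AlphaScreen beads are added and read after 30 min.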
JMJD2A Tudor: qHTS Assay for Inhibitors of JMJD2A-Tudor Domain | AlphaScreen JMJD2A-Tudor / H3K4me3 peptide binding | Potency, µM (highest dose often 114 µM), without a hit: at the top dose activity change, negative = inhibition, usual class: inhibitors | hit rate 4.4% among 390,000 | Lysine-specific demethylase 4A (Homo sapiens), O75164; further: on the % scale 0 is the no-effect control and ±100 the full control effect; nearly all actives have a fitted effect of over 50% in size
Numbers without * were called inactive; ? = inconclusive; · = not tested or not shown; [ ] = remark or other dose. The list is not random: actives were taken first. Their share in the collection is about 12%. The call rests on the fitted dose curve; in most records, active means well fitted curve in the direction sought with a large enough effect; inconclusive means small, poorly fitted or top-dose-only effect, or another doubt; inactive means no such curve, though single readings can be large; an effect the other way counts as inactive or inconclusive. Potency means the concentration at half of the fitted maximal effect.

SMILES	Sfp PPTase inh	G9a block	HP1b chromo inh	BAZ2B block	L3MBTL1 block	JMJD2A Tudor
O=C(COc1ccc(F)cc1)Nc1ccc(OCc2cc(=O)n3ccsc3n2)cc1	·	-29%[59 µM]	25%	-8%	·	-15%
Cc1cc(-c2ccc(C)c(S(=O)(=O)N(Cc3cccs3)C(C)C)c2)on1	·	7%[59 µM]	7%	-3%	·	-2%
CSCCOC(=O)C1=C(C)Nc2ccc(C)cc2S1	50µM*	25µM*	-67%	45µM*	·	79µM*
O=C(Nc1ccccc1C(=O)O)c1ccccc1	26%	50µM*	20%	?	·	-29%
CC(C)c1ccc2oc(=O)cc(CN3CCN(c4ccc(F)cc4)CC3)c2c1	-8%	50µM*	-2%	-32%	-8%	-23%
COc1cc(CN(CCc2c(C)[nH]c3ccc(C)cc23)C(=S)NC(C)(C)C)cc(OC)c1OC	15%	?	?	?	0%	50µM*
N[C@H](Cn1ccc(=O)n(Cc2ccccc2C(=O)O)c1=O)C(=O)O	71µM*	·	·	·	·	·
Cn1c(/N=C/c2c[nH]c3ccccc23)nc2ccccc21	4%	26%	38%	3%	-5%	-2%[11.4 µM]
CCC(=O)N1CCc2cc(S(=O)(=O)NC(C(=O)Nc3cc(OC)cc(OC)c3)C(C)C)ccc21 (stereo unspecified)	·	6%[59 µM]	45%	·	·	-22%
O=[S+]([O-])(c1ccc(N2CCOCC2)nc1)N1CCN([S+](=O)([O-])c2c(F)cccc2F)CC1	·	·	·	·	·	-21%
CCCCn1c(-c2cccc(F)c2)nc2c1c(=O)[nH]c(=O)n2CC(C)C	6%	26%	-5%	6%	·	-13%
CCCCC[C@@H]1C=C(C(=O)O)[C@H](c2ccc(Cl)c(Cl)c2)N1S(=O)(=O)c1ccc(C)cc1	·	·	34%	·	-11%	?
NC(=O)c1ncn([C@@H]2O[C@H](CO)[C@@H](O)[C@H]2O)c1N	-19%	·	·	·	·	·
C/C=C/C=C\C(=O)Nc1cccc(C2=NOC3(C2)C[C@H](C(N)=O)N(C(=O)CC#N)C3)c1 (stereo partly specified)	13µM*	-24%[12.7 µM]	-12%	-21%	·	?
CC(=O)Nc1sc(N/N=C\c2ccccc2F)nc1-c1cccs1	-30%	10µM*	?	-4%	-1%	?
CCOC(=O)c1[nH]cnc1C(=O)Nc1ccc(F)cc1	17%	45µM*	38%	?	5%	-26%
S=c1[nH]nc(COc2ccccc2)n1/N=C/C(Cl)=C/c1ccccc1	56µM*	10%[0.501 µM]	?	?	-19%	?
O=C(CSCc1cc(=O)c2ccccc2[nH]1)Nc1cccc(C(F)(F)F)c1	·	17%[59 µM]	19%[57 µM]	8%	·	-19%
COc1ccc(C2CC(=O)c3cnc4c(-c5ccc(F)cc5)c(C)nn4c3C2)cc1OC (stereo unspecified)	·	4%[59 µM]	30%	-16%	·	7%
COc1ccc(Nc2c3ccccc3nc3ccccc23)cc1	-4%	40µM*	-20%	?	·	?
Cc1c(C(=O)NNC(=S)Nc2ccc(S(N)(=O)=O)cc2)oc2ccccc12	22%	11µM*	-10%	-38%	·	?
Cc1ccc(Cn2ncc3c(N4CCN(Cc5ccc(Cl)cc5)CC4)ncnc32)cc1	3%	35µM*	19%	-33%	-5%	-22%
Fc1ccc(C2Nc3cccc4cccc(c34)N2)cc1	?	-37%[2.33 µM]	?	?	·	?
COc1cc(CN(C)Cc2ccccc2)cc(OC)c1O	?	8.9µM*	26%	2%	·	-16%
CCn1nc(C)c(/C=N/NC(=O)Cn2nc(C)cc2C)c1C	4%	-2%[59 µM]	23%	-6%	14%	-5%
SMILES	Sfp PPTase inh	G9a block	HP1b chromo inh	BAZ2B block	L3MBTL1 block	JMJD2A Tudor
CC1CCN(C(=O)CN2c3ccc(C(C)C)cc3-c3ccccc3S2(=O)=O)CC1	·	-24%[59 µM]	25%	-16%	·	-18%
N#Cc1ncc(Cc2ccccc2)nc1C#N	0%	50µM*	13%	?	-12%	-33%
CCC(C)(C)c1ccc(OCCCC[n+]2ccccc2)c(C(C)(C)CC)c1	50µM*	?	12%	-18%	·	-25%
Cc1cc(-c2n[nH]c(=S)n2/N=C/c2ccccc2[N+](=O)[O-])n[nH]1	?	0.4µM*	?	?	6%	3.5µM*
O=C(NCC1CCCO1)c1ccc(COc2ccccc2)cc1 (stereo unspecified)	5%	11%	29%	-7%	·	-6%
Cc1cccc(Nc2nc(-c3ccc(F)c(C)c3)cs2)n1	-18%	-2%	18%	-12%	·	-29%
COc1cc(OC)c2c(c1)OC1Cc3cc(OC)c(OC)cc3C2O1 (stereo unspecified)	-17%	·	·	·	·	·
Nc1nc(=O)n(C2CCCO2)cc1Br (stereo unspecified)	·	·	35%	·	·	0%
O=c1[nH]c2cc([N+](=O)[O-])c(NCCO)c([N+](=O)[O-])c2[nH]1	10%	?	0%	-35%	-7%	-3%
Cc1nn(C(=O)COc2ccccc2)c(C)c1Sc1ccccc1	·	144%[59 µM]	262%	185%	·	68%
CSc1ncc2c(n1)-c1ccccc1N(Cc1ccccc1C)S2(=O)=O	·	23%[59 µM]	79%	0%	·	50%
CCCc1nc2ccccc2c(=O)n1/N=C/c1ccccc1O	13%	12%	50%	-5%	-5%	-19%
COc1ccc(C2(C)NC(=O)N(CC(=O)Nc3ccc(Br)c(C)c3)C2=O)cc1OC (stereo unspecified)	3%	-13%	16%	-23%	·	-20%
CC(=O)NC(=S)Nc1ccc(NC(=O)COc2ccc(Cl)cc2)cc1	-2%	5.6µM*	43%	-1%	·	-5%
CCOc1ccc2cc(C3CC(c4ccco4)=NN3S(C)(=O)=O)c(=O)[nH]c2c1 (stereo unspecified)	22µM*	·	?	-32%	·	50µM*
COc1ccccc1CNCC(=O)Nc1ccc(C(F)(F)F)cc1	-4%	22µM*	6%	56µM*	·	-14%
